hgDAF-12 ag – agonists of H. glycines DAF-12 nuclear receptor | HEK293 GAL4-hgDAF12 UAS-luciferase reporter, agonist luminescence; normalized to butyrate control | activation, % at 6.8 µM | hit rate 1.8% among 370,000;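 active = activation above a cutoff set at the mean of all screened compounds plus 3 SD, cut at about 10% in these data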;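 also: 0% = DMSO wells and 100% = sodium butyrate wells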
DAX1 inh-1 – inhibitors of DAX1 repression of SF-1 activated StAR promoter; HEK293T StAR-luciferase reporter, SF-1/DAX-1 repression relief; AID 652010; hit rate 1.1% among 370,000; inhibition, % at 6.8 µM;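 active = inhibition above the mean over all tested compounds plus 3 SD, cut at about 3.6% in these data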;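 also: 0% = DAX-1 cells with DMSO and 100% = cells lacking DAX-1 with DMSO; higher inhibition means more luminescence from relief of DAX-1 repression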
hcDAF-12 act – activates DAF-12 receptor from parasite H. contortus; HEK293 hcDAF-12 lit1-tk-luc reporter, luminescence; 0% DMSO, 100% Δ7-dafachronic acid; hit rate 1.4% among 370,000; activation, % at 6.8 µM; AID 652067;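 active = activation above the mean of all tested compounds plus 3 SD, cut at about 5.5% in these data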;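 also: 100% = response to 3 µM Δ7-dafachronic acid high control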
ssDAF-12 act – S. stercoralis DAF-12 activation, primary screen | HEK293 ssDAF-12/GRIP1 lit1-tk-luc reporter, luminescence; % of 3 µM dafachronic acid response | activation, % at 6.8 µM | hit rate 1% among 370,000 | AID 652126;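 active = activation above the mean over all tested compounds plus 3 SD, cut at about 0.9% in these data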;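 also: 0% = DMSO-only wells and 100% = 3 µM delta7-dafachronic acid wells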
DAX1 inh-2 – inhibits human nuclear receptor DAX1. HEK293 Gal4-DAX1 luciferase reporter, luminescence. hit rate 0.99% among 340,000. P51843. AID 504766. inhibition, % at 6.75 µM;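 active = inhibition above the mean over all tested compounds plus 3 SD, cut at about 4.2% in these data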;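 also: 0% = DAX1-transfected cells with DMSO and 100% = empty-vector control cells with DMSO; inhibition shows as a rise in luminescence from relieved DAX1 repression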
LXR ag – counter-screen for hcDAF-12 agonists: agonists of human LXR-beta; shares compounds with hcDAF-12 act; HEK293 Gal4-LXR tk-luc reporter, luminescence, 24 h; normalized: DMSO 0%, positive control 100%; activation, % at 6.8 µM; 3,400 tested, under 10 active;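 active = mean percent activation of the reporter above a cutoff set as the average over tested compounds plus their standard deviation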
Target sequence (P55055 whole entry, looked up, the tested form may be a part): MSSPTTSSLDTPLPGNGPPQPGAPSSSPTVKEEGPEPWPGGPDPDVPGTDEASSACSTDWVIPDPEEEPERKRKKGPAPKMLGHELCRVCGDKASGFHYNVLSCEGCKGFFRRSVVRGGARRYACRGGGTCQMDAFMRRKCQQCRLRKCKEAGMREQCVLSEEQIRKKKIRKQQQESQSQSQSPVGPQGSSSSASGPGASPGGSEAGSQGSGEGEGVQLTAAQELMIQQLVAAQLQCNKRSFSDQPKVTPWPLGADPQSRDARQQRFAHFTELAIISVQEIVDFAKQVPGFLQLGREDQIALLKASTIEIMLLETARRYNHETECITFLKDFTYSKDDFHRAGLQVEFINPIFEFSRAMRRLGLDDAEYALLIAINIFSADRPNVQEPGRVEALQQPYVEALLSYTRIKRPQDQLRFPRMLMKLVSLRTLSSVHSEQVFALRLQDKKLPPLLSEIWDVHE
hcDAF12 ag – hcDAF-12 agonism, confirmation assay; shares compounds with hcDAF-12 act; activation, % at 6.8 µM; HEK293 hcDAF-12 lit1-tk-luc reporter, luminescence; % of Δ7-dafachronic acid response; hit rate 61% among 3,400;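 active = mean activation across triplicate tests above the threshold derived from the earlier primary screen, cut at about 5.5% in these data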;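 also: 0% = DMSO only wells and 100% = 3 µM Δ7-dafachronic acid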
* = called active by the depositor; nt = no result shown. Shown are actives, neighbours in structure and some others; about 4.1% of the full set was active somewhere.

SMILES	hgDAF-12 ag	DAX1 inh-1	hcDAF-12 act	ssDAF-12 act	DAX1 inh-2	LXR ag	hcDAF12 ag
NC(=O)c1ccccc1N/C=C/C(=O)c1cccs1	10	3	8.3*	1	2	2	5.6*
Cn1ccsc1=NC(=O)c1ccc(OC(F)(F)F)cc1	10	0	8.2*	0	4	1	4
Cc1cc2ccccc2n1CCNC(=O)c1ccc(Br)o1	2	3	8.0*	0	3	0	-1
CCOC(=O)c1sc(=NC(=O)c2c(F)cccc2F)n(C)c1C	3	3	0	-1	0	nt	nt
COc1cccc2cc(C(=O)Nc3ccccc3C)/c(=N/O)oc12	8	1	9.2*	1	2	0	6.3*
Cc1cccc(-c2noc(-c3ccc(Cl)cc3[N+](=O)[O-])n2)c1	13*	2	8.9*	0	2	2	7.7*
Cc1nc2ccccc2nc1SCC(=O)c1ccccc1	0	-1	6.7*	-1	-1	0	1
COC(=O)C1CN(Cc2cn(Cc3ccc(C)cc3)nn2)CCS(=O)(=O)N1Cc1ccc(OC)cc1 (configuration not stated)	3	-1	-4	-1	nt	nt	nt
COc1ccc2c(c1)[C@@]1(OCCC=C[C@H]1C)C(=O)N2Cc1ccc(Br)cc1	-2	0	-1	-1	nt	nt	nt
CCCCNC(=O)C[C@@H]1C[C@@]2(C(=O)OC)CCCCC=C2N(CCC2=CCCCC2)C1=O	2	1	0	-2	nt	nt	nt
CCCCNC(=O)c1nc(-c2cccnc2)oc1-c1ccc(OC(F)(F)F)cc1	-1	1	0	-1	nt	nt	nt
CCCc1cc(=O)n2[nH]c(-c3cccc(Br)c3)cc2n1	8	1	7.7*	-1	5.6*	1	7.3*
C=CCN1C(=O)c2n[nH]c(COC)c2C1c1ccc(Br)cc1 (configuration not stated)	1	-1	-3	-1	nt	nt	nt
COc1ccccc1CN=c1c([N+](=O)[O-])nn(-c2ccc3c(c2)OCCO3)n1O	11*	3	9.0*	0	2	0	3
CN1CCCCC(NC(=O)C2CCCCC2)C1=O (configuration not stated)	0	1	0	-1	nt	nt	nt
CN1CCN(C(=O)c2ccc(-c3cccs3)s2)CC1	9	2	1	-1	nt	nt	nt
COc1ccc(-c2nnc3c4ccccc4c(C)nn23)cc1	7	1	6.7*	1	2	0	5.7*
CCCCCCn1cc(CN2CC(N3CCSCC3)CS2(=O)=O)nn1 (configuration not stated)	-2	-1	1	0	nt	nt	nt
O=C(Nc1nc(-c2ccccc2)cs1)c1ccco1	8	1	1	-1	1	nt	nt
O=C(CNc1ccc2ccccc2c1)N/N=C/c1cc2ccccc2nc1Cl	4	1	13*	0	-1	0	4
Nc1[nH]c2cc(C(F)(F)F)ccc2c1C(=O)NCc1ccc(F)cc1	0	-1	7.0*	0	nt	0	4
Cc1cccc(N=C2NN=C(c3c(C)[nH]c4ccccc34)CS2)c1	2	-1	7.9*	-1	-1	0	3
CC(COc1cccc(OC(F)(F)F)c1)CN1CCC(C(O)(c2ccccc2)c2ccccc2)CC1 (configuration not stated)	1	-1	-1	-1	nt	nt	nt
CC(=O)N(/N=C1/C(=O)Nc2ccccc21)c1ccccc1	2	1	12*	1.2*	1	1	10*
COc1ccc(CNC(=O)CN(c2cccc(OC)c2)S(C)(=O)=O)cc1	-1	0	2	-1	1	nt	nt
SMILES	hgDAF-12 ag	DAX1 inh-1	hcDAF-12 act	ssDAF-12 act	DAX1 inh-2	LXR ag	hcDAF12 ag
C/C(=N\NC(=O)c1cc(C)oc1C)c1ccc2ccccc2c1	11*	0	7.2*	-2	4.4*	0	-1
O=S(=O)(Nc1ccc2oc(-c3ccccc3)nc2c1)c1ccccc1	3	0	-1	-2	-2	nt	nt
c1cnc2c(OCc3nc4ccccc4[nH]3)cccc2c1	8	2	11*	1.2*	2	1	9.6*
Nc1ccc2nc(-c3ccccc3)sc2c1	11*	2	9.7*	0	-3	2	7.1*
Cc1ccc(C(=O)/C=C/c2c[nH]c3ccccc23)cc1	8	1	8.6*	0	2	0	4
N/C(=N\c1nc2ccccc2o1)NC(=O)c1ccccc1F	3	1	1	-1	1	nt	nt
COc1ccc(C(=O)COC(=O)CNC(=O)c2cc(OC)cc(OC)c2)cc1	-3	0	-2	-1	-1	nt	nt
CN(CC(=O)Nc1ccc(N2CCOCC2)cc1)C(=O)c1ccc(CS(C)(=O)=O)cc1	1	0	0	-1	1	nt	nt
c1ccc2[nH]c(-c3ccc4c(c3)OCO4)nc2c1	12*	2	9.9*	0	nt	1	5
N/C(=N\NC(=O)Nc1ccccc1)c1ccccn1	5	3	7.7*	0	nt	0	2
COc1cccc2sc(N(CCCN(C)C)C(=O)c3ccc(S(=O)(=O)N4CCc5ccccc5C4)cc3)nc12	2	0	1	-1	0	nt	nt
CC(=O)NC1CCCCN(Cc2ccc(Cl)cc2)C1=O (configuration not stated)	-3	0	0	-2	nt	nt	nt
Cc1ccc(N=Nc2[nH]c3ccccc3c2O)cc1	13*	2	9.5*	1	3	1	12*
Cn1c(C(=O)O)cc2c(=O)n3ccccc3nc21	0	0	-2	-1	1	nt	nt
CC(=O)c1cccc(N=Nc2c(C)[nH]c3ccccc23)c1	-1	0	6.7*	1.4*	0	0	5
O=C(CSc1c[nH]c2ccccc12)NCC1CCCO1 (configuration not stated)	0	-1	9.6*	1.5*	1	0	4
COc1cc([N+](=O)[O-])ccc1N/C=C/C(=O)c1cccs1	17*	3	17*	2.3*	-2	1	16*
Cc1ccc(O)c(-c2cc(-c3ccccc3F)[nH]n2)c1	10	1	11*	0	1	1	9.4*
COc1ccc(C2OCCNC3C2C(=O)N(Cc2ccc(OC)cc2OC)C3Cc2ccccc2)cc1 (configuration not stated)	-1	nt	-2	-2	nt	nt	nt
COC(=O)c1ccc(OCC(=O)c2ccccc2)cc1	11*	2	9.0*	1.3*	3	1	5

Source: PubChem BioAssay
